Bioassay records deposited in PubChem by National Center for Advancing Translational Sciences (NCATS).
MCF10A rerep = inducers of DNA re-replication in MCF 10A breast cells | Potency, µM (top dose mostly 46.1 µM), for inactives: top-dose activity, positive = re-replication, usual class: activators | actives 2.9% (n = 350,000) | MCF 10A DNA re-replication, Hoechst nuclear intensity, 48 h; also: % of control where 0% means no effect; nearly all actives have a fitted effect of over 50% in size
KB-V1 cytotox = KB-V1 MDR subline cytotoxicity. AID 1347076. actives 3.4% (n = 400,000). KB-V1 MDR cells viability, CellTiter-Glo, 72 h. Potency, µM (highest dose often 46.1 µM), usual class: cytotoxic; also: % is scaled to controls: 0 for no effect and ±100 for the full control effect; nearly all actives have a fitted effect of over 60% in size
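Drug-selected KB-V1 cells, grown in DMEM lacking phenol red with 10% FBS, receive compound titrations; after three days at 37 degrees C, surviving cell ATP is quantified by CellTiter-Glo luminescence and responses normalized and curve-fitted.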
KB-3-1 tox = kills parental KB-3-1 adenocarcinoma cells | Potency, µM (doses to about 46.1 µM), actives largely listed as cytotoxic | actives 1.4% (n = 400,000) | KB-3-1 viability, CellTiter-Glo ATP luminescence, 72 h; also: % is scaled to controls: 0 for no effect and ±100 for the full control effect; nearly all actives have a fitted effect of over 60% in size
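Luminescent ATP read-out (CellTiter-Glo) measures survival of drug-naive KB-3-1 cells after 72 h compound exposure at 37 °C. Titration series was screened from lowest to highest concentration, with DMSO vehicle plates as background controls.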
SW480 rereplic = inducers of DNA re-replication in SW480 colon cancer cells | SW480 DNA re-replication, Hoechst DNA content imaging, 48 h | Potency, µM (titrated, usually from 46.1 µM), inactives show top-dose re-replication activation, usual class: activators | actives 1.8% (n = 340,000); also: % of control where 0% means no effect; nearly all actives have a fitted effect of over 55% in size
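SW480 cells exposed to compounds for 48 hr at 37 C, 5% CO2, then Hoechst-stained 40 min. Nuclear DNA content imaged by fluorescence scanning (405 nm excitation, 500-530 nm emission); re-replication scored as increased high-intensity nuclei.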
ELG1 DNA repair = ELG1-dependent DNA repair inhibition | HEK293T ELG1-luciferase reporter, luminescence, 16 h; DNA damage induced by 5-fluorouridine | Potency, µM (top dose mostly 46.1 µM), without a hit: top-dose activity change, negative = inhibition, most hits filed as inhibitors | actives 2.3% (n = 330,000); also: % is scaled to controls: 0 for no effect and ±100 for the full control effect; nearly all actives have a fitted effect of over 55% in size
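5-Fluorouridine DNA damage + compound/DMSO, 2,000 cells/well, 16 h, 37 °C/5% CO2. ONE-Glo, 30 min RT, luminescence. Readout = decrease in reporter signal.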
Starred values were filed as active, the others as inactive. Shown are actives, neighbours in structure and some others; about 8.1% of the full set was active somewhere. Calls follow the shape of the dose curve; as a rule, active = well fitted curve in the direction sought with a large enough effect; inconclusive = small, poorly fitted or top-dose-only effect, or another doubt; inactive = no such curve, though single readings can be large; an effect the other way counts as inactive or inconclusive. Potency is read from the fitted curve at half-maximal effect.

How did Cc1ccc(C(=O)CSC2=C(C#N)C(c3ccco3)CC(=O)N2)c(C)c1 (stereo unspecified) do in these assays?
MCF10A rerep: 25%; KB-V1 cytotox: 15µM*; KB-3-1 tox: inactive; SW480 rereplic: -3%; ELG1 DNA repair: 0%

Results for COc1cc(C(=O)NCCOc2ccccc2C)c(Br)c(OC)c1OC ?
MCF10A rerep: 6%; KB-V1 cytotox: inactive; KB-3-1 tox: inactive; SW480 rereplic: -7%; ELG1 DNA repair: -30%

Results for Cc1c(Br)c([N+](=O)[O-])nn1CC(=O)N1CCc2ccccc2C1 ?
MCF10A rerep: 1%; KB-V1 cytotox: 16µM*; KB-3-1 tox: inactive; SW480 rereplic: -13%; ELG1 DNA repair: 17%

What do the screens show for `O=C(c1ccco1)N1CCC(c2nc(-c3ccccc3Cl)no2)CC1`?
MCF10A rerep: -17%; KB-V1 cytotox: inactive; KB-3-1 tox: inactive; SW480 rereplic: -10%; ELG1 DNA repair: -6%

How did Cc1ccc(C2CC2C(=O)NNC(=S)Nc2cccc(Cl)c2)cc1 (stereo unspecified) do in these assays?
MCF10A rerep: 23%; KB-V1 cytotox: inactive; KB-3-1 tox: inactive; SW480 rereplic: -2%; ELG1 DNA repair: -18%

Results for COc1cccc(NC(=O)CNC(=O)c2cccs2)c1 ?
MCF10A rerep: -11%; KB-V1 cytotox: inactive; KB-3-1 tox: inactive; SW480 rereplic: 4%; ELG1 DNA repair: inconclusive

How did O=CNc1cc(-c2ccccc2)cn2c(-c3ccc(F)c(Cl)c3)cnc12 do in these assays?
KB-V1 cytotox: inconclusive; KB-3-1 tox: inactive

What do the screens show for `COC(=O)c1ccccc1OCC(=O)NC1CCCCC1`?
MCF10A rerep: 22%; KB-V1 cytotox: inconclusive; KB-3-1 tox: inactive; SW480 rereplic: -3%; ELG1 DNA repair: 14%

Results for Cc1cc(Cl)ccc1OCC(=O)Nc1ccccc1C(=O)N1CCOCC1 ?
MCF10A rerep: 2%; KB-V1 cytotox: inconclusive; KB-3-1 tox: inconclusive; SW480 rereplic: -4%; ELG1 DNA repair: inconclusive

What do the screens show for `CCOC(=O)/C(=N\Nc1ccccc1)P(=O)(c1ccccc1)c1ccccc1`?
MCF10A rerep: 3%; KB-V1 cytotox: 12µM*; KB-3-1 tox: inactive; SW480 rereplic: -14%; ELG1 DNA repair: 3%

How did O=C(CNCC1CCCO1)Nc1ccc(N2CCCCCC2)cc1 (stereo unspecified) do in these assays?
MCF10A rerep: -3%; KB-V1 cytotox: 21µM*; KB-3-1 tox: inactive; SW480 rereplic: 7%; ELG1 DNA repair: 13%

How did Cc1cccc(C)c1NC1=NC2(CCCCC2)N=C(N)N1 do in these assays?
MCF10A rerep: 0%; KB-V1 cytotox: inactive; KB-3-1 tox: inactive; SW480 rereplic: -22%; ELG1 DNA repair: 19%

What do the screens show for `CN1CCN(C(=O)c2ccc(CSc3ccc(Cl)cc3)cc2)CC1`?
MCF10A rerep: 1%; KB-V1 cytotox: 7.3µM*; KB-3-1 tox: inconclusive; SW480 rereplic: 15%; ELG1 DNA repair: -4%

Results for CCOC(=O)c1ccc(NC(=O)CSc2nnc(CC)o2)cc1 ?
MCF10A rerep: 1%; KB-V1 cytotox: inactive; KB-3-1 tox: inactive; SW480 rereplic: 9%; ELG1 DNA repair: 8%

How did COc1ccc(-c2ccc(SCC(=O)c3cccs3)nn2)cc1OC do in these assays?
MCF10A rerep: 4%; KB-V1 cytotox: 2.3µM*; KB-3-1 tox: inactive; SW480 rereplic: 3%; ELG1 DNA repair: 6%

What do the screens show for `COc1ccc(NC(=O)CCCCCN2C(=O)c3cccc([N+](=O)[O-])c3C2=O)c(OC)c1`?
MCF10A rerep: -6%; KB-V1 cytotox: inactive; KB-3-1 tox: inactive; SW480 rereplic: 5%; ELG1 DNA repair: -7%

How did O=C(N/N=C/c1sc(=O)n(Cc2ccc(Br)cc2)c1Cl)c1ccco1 do in these assays?
MCF10A rerep: 18µM*; KB-V1 cytotox: inactive; KB-3-1 tox: inconclusive; SW480 rereplic: -30%; ELG1 DNA repair: -18%

How did Cc1ccc(-c2nc3ccc(Br)cn3c2Cc2ccccc2)cc1 do in these assays?
KB-V1 cytotox: inactive; KB-3-1 tox: inconclusive

How did CC1CCN(c2ccc(NC(=O)c3ccc([N+](=O)[O-])o3)cc2)CC1 do in these assays?
MCF10A rerep: 3.3µM*; KB-V1 cytotox: 10µM*; KB-3-1 tox: 5.2µM*; SW480 rereplic: 9.2µM*; ELG1 DNA repair: inconclusive

What do the screens show for `Cc1ccc2[nH]c3c(c2c1)CN(C(=O)CN1CCCc2ccccc21)CC3`?
MCF10A rerep: 23µM*; KB-V1 cytotox: inactive; KB-3-1 tox: inactive; SW480 rereplic: inconclusive; ELG1 DNA repair: 0%

Results for COC(=O)COc1ccc2occ(C(C)=O)c2c1 ?
MCF10A rerep: 8.2µM*; KB-V1 cytotox: inactive; KB-3-1 tox: inactive; SW480 rereplic: 16µM*; ELG1 DNA repair: 22%

What do the screens show for `CCOC(=O)c1c(C)[nH]c(C)c1C(=O)COC(=O)c1sccc1C`?
MCF10A rerep: -2%; KB-V1 cytotox: 18µM*; KB-3-1 tox: inactive; SW480 rereplic: -4%; ELG1 DNA repair: -25%

How did C(=N\Nc1nc2ccccc2[nH]1)/c1ccncc1 do in these assays?
MCF10A rerep: inconclusive; KB-V1 cytotox: inactive; KB-3-1 tox: inactive; SW480 rereplic: -7%; ELG1 DNA repair: inconclusive

Results for Cc1ccc(C)c(OCCCCn2ccnc2)c1 ?
MCF10A rerep: 2%; KB-V1 cytotox: inconclusive; KB-3-1 tox: inactive; SW480 rereplic: inconclusive; ELG1 DNA repair: -1%

Results for CCOC(=O)c1cccc(NC(=O)c2cc3c(-c4cccc(OC)c4)nn(C)c3s2)c1 ?
KB-V1 cytotox: inconclusive; KB-3-1 tox: inactive

How did COc1cc(CN2CCc3ccccc3C2)ccc1O do in these assays?
MCF10A rerep: inconclusive; KB-V1 cytotox: 13µM*; KB-3-1 tox: 2.9µM*; SW480 rereplic: inconclusive; ELG1 DNA repair: inconclusive

What do the screens show for `COc1ccc(-n2nc3c(N4CCC(C(=O)NCCc5ccccc5C)CC4)nnc(C)c3c2C)cc1`?
MCF10A rerep: 9.2µM*; KB-V1 cytotox: inactive; KB-3-1 tox: inactive; SW480 rereplic: inconclusive; ELG1 DNA repair: inconclusive
